Only some compounds are listed: those with a hit (about 21% of all), similar ones and a draw of the others.
Pf growth 48h – P. falciparum growth inhibition at 48 hours (one generation). P. falciparum luciferase growth in erythrocytes, 48 h. Potency, µM (highest dose often 28.7 µM), actives largely listed as inhibitors. hit rate 5.9% among 310,000
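Read-out is firefly luciferase luminescence from an integrated reporter in P. falciparum, so falling signal marks reduced parasite growth. Infected erythrocytes were at 2% hematocrit and 0.1% parasitemia (final) in Albumax-supplemented RPMI 1640.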
CHX counter – counter-screen hit for Shiga toxin inhibitors, cycloheximide; cell reporter, cycloheximide protein synthesis inhibition counterscreen; max response, %; hit rate 12% among 300,000; in the data active = max response mostly above about 13%, no sharp cut-off; inactive = mostly below about 14%; also: read at 38.3 µM for the half of the compounds with a filed dose
Pf growth 96h – inhibits malaria parasite growth, 96 h. P. falciparum luciferase reporter growth, 96 h. Potency, µM (series often up to 28.7 µM), hits mostly inhibitors. hit rate 6.9% among 320,000
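Erythrocytes infected with luciferase-expressing P. falciparum were dispensed at 2% hematocrit and 0.05% parasitemia (final), then incubated with compounds 96 hours at 37 C in 5% CO2. Luminescence after detection reagent addition reported growth.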
Sm TGR block – blocks Schistosoma mansoni thioredoxin glutathione reductase; Q962Y6; purified TGR, DTNB reduction, TNB absorbance 405 nm; hit rate 3% among 360,000; Potency, µM (doses to about 114 µM), hits mostly inhibitors; also: nearly all actives have a fitted effect of over 60% in size
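Kinetic colorimetric format: TGR-catalysed, NADPH-driven DTNB reduction monitored via TNB absorbance. Enzyme dispensed at 20 nM; compound exposure 15 min at room temperature before reaction start.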
Shiga toxin inh – blocks Shiga toxin action in Vero cells; hit rate 9.2% among 290,000; inhibition, % at 38.7 µM; Vero cells, Shiga toxin protein synthesis inhibition reporter; in the data active = inhibition mostly above about 28%, no sharp cut-off; inactive = mostly below about 43%
NS1 function inh – influenza NS1 inhibition. Potency, µM (series often up to 46.1 µM). hit rate 0.4% among 270,000. AID 2326; calls by dose curve; also: actives are rising curves; nearly all actives have a fitted effect of over 50% in size
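Growth recovery, yeast-based: influenza A NS1 expressed in S. cerevisiae causes slow growth, and suppressors are detected by OD600. The parent strain without NS1 is used as positive control.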
A number is an active result; - = inactive; ? = inconclusive; . = not tested or not shown. Unless noted, calls follow the shape of the dose curve; as a rule, active = well fitted curve in the direction sought with a large enough effect; inconclusive = small, poorly fitted or top-dose-only effect, or another doubt; inactive = no such curve, though single readings can be large; an effect the other way counts as inactive or inconclusive.

SMILES | Pf growth 48h | CHX counter | Pf growth 96h | Sm TGR block | Shiga toxin inh | NS1 function inh
CC(C)CN(C(=O)COC(=O)c1c2c(nc3ccccc13)CCC2)c1c(N)n(Cc2ccccc2)c(=O)[nH]c1=O | 8.3µM | - | 6.6µM | - | - | -
Cc1ccc(NC(=O)C2CCN(S(=O)(=O)c3cccs3)CC2)c(O)c1 | ? | - | ? | - | - | -
Cc1c(Cl)c([N+](=O)[O-])nn1CC(=O)NCc1ccco1 | - | - | 1.5µM | - | - | -
CCCCCNC(=O)c1ccc2c(=O)n(CCc3ccccc3)c(=O)[nH]c2c1 | . | . | . | - | . | .
Cc1ccnc(NC(=O)COc2ccccc2[N+](=O)[O-])c1 | - | 40 | - | - | 140 | .
CCC(C)NC(=O)CNC(=O)c1nn(-c2ccc(OC)cc2)c(=O)c2ccccc12 (centres undefined) | - | - | - | - | - | -
COC(=O)c1[nH]c2cccc(C)c2c1NC(=O)CN1CCN(C(=O)c2ccco2)CC1 | ? | - | 12µM | ? | - | -
CCn1c(SCc2ccc([N+](=O)[O-])cc2)nnc1C(C)NC(=O)c1ccccc1Br (centres undefined) | - | - | ? | - | - | -
Cc1ccc(NC(=O)c2cc(-c3ccco3)nc3ccccc23)cc1S(=O)(=O)N1CCOCC1 | - | - | ? | 44.7µM | - | .
Cc1nc(C)c(CCNC(=O)c2ccccc2Br)s1 | - | - | - | - | - | -
Cc1c(CNCCc2ccc(S(N)(=O)=O)cc2)c(C(=O)O)c(C)n1Cc1ccc(Cl)cc1 | . | . | . | - | . | .
COc1ccc(C/C(C)=N/NC(=S)Nc2ccc(C(C)C)cc2)cc1 | - | - | - | - | - | -
O=c1[nH]c(=S)[nH]c(O)c1/C=C1/C=c2ccccc2=N1 | - | - | - | ? | - | -
O=C(NCCc1c[nH]c2ccccc12)Nc1ccccc1 | - | 24.0 | - | - | - | -
CCOC(=O)c1cc2nc(-c3ccccc3)cc(C)n2n1 | - | - | ? | - | . | -
CCOC(=O)c1sc(=NC(=O)c2ccc(C)cc2)n(C)c1C | - | 52 | - | - | 71 | .
O=C(c1ccc(Cl)cc1)C1CCCN(Cc2cccc3ncccc23)C1 (centres undefined) | ? | - | ? | - | - | -
Cc1c(C(=O)Nc2ccccn2)oc2ccccc12 | - | 46.7 | - | - | 109.1 | -
CCC(=O)N1CCc2cc(S(=O)(=O)NC(CC(C)C)C(=O)NCc3ccc(F)cc3)ccc21 (centres undefined) | . | . | . | - | . | .
Cc1ccc2c(C(=O)CSc3ccccc3)c(C)[nH]c2c1 | - | - | - | - | - | -
Oc1ccc(CCNc2c3ccccc3nc3ccccc23)cc1O | 13µM | - | 3.3µM | - | . | -
CCS(=O)(=O)Nc1ccc(C2=NN(C(=O)c3ccco3)C(c3ccc(C)cc3)C2)cc1 (centres undefined) | 10.4µM | - | ? | - | - | ?
COc1ccc(-n2nc(C(=O)NCC(=O)N3CCC4(CC3)OCCO4)c3ccccc3c2=O)cc1Cl | - | 23.4 | - | - | 53.7 | -
COc1ccc(CCNC(=O)CCSc2nc(-c3ccco3)cc(C(F)(F)F)n2)cc1OC | 9.3µM | - | ? | - | - | -
COc1ccccc1OCCCOc1ccc(C)cc1Br | - | 46 | - | - | 74 | -
SMILES | Pf growth 48h | CHX counter | Pf growth 96h | Sm TGR block | Shiga toxin inh | NS1 function inh
Cc1ccc(CC2CC(=O)N(Cc3ccco3)C2=O)cc1 (centres undefined) | - | - | - | 12.6µM | - | -
Cc1[nH]c(=O)[nH]c1C(=O)CCCCC(=O)OCC(=O)Nc1ccccn1 | - | - | - | - | - | -
CCOc1cc(C(=O)Nc2ccc(-c3nc4cc(Cl)ccc4o3)cc2)cc(OCC)c1OCC | . | . | . | - | . | .
CCOC(=O)c1sc(=NC(=O)COc2ccccc2)n(C)c1C | - | - | - | - | - | .
COc1ccc(NC(=O)c2nn(C)c(=O)c3ccccc23)cc1S(=O)(=O)Nc1ccccc1Cl | - | - | - | - | - | -
CCOc1ccc(NC(=O)Nc2cc(OCC(F)(F)F)cc(OCC(F)(F)F)c2)cc1 | 0.828µM | - | 1.85µM | - | - | -
COc1ccc(S(=O)(=O)N/N=C(/C)c2ccc(Cl)cc2)cc1 | - | - | - | - | - | -

High-throughput results from PubChem.
